Source: PubChem (National Center for Advancing Translational Sciences (NCATS))
A549 viability – A549 cytotoxicity, counter-screen for Nrf2 inhibitors; A549 ARE-Fluc cells, CellTiter-Fluor viability, 18-24 h; Potency, µM (highest dose often 46 µM), inactives show at the top dose activity change, negative = cytotoxicity, usual class: inhibitors; hit rate 0.16% among 390,000; AID 504648; note: % is set by controls: 0 for no effect and ±100 for the full control effect
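A549 ARE-Fluc cells in 5% FBS OPTI-MEM, 5000 cells/well, rested 2 h then exposed to compounds in concentration-response for 18-24 h at 37 °C. Viability by CellTiter-Fluor fluorescence (Ex 405/Em 525) after 30 min; luciferase luminescence (BugLite, 15 min, RT) read afterwards.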
TGFb inhibitor – TGF-b pathway inhibition; HepG2 CAGA-GFP TGF-b/SMAD3 reporter, GFP fluorescence, 18 h; TGF-beta stimulated, 500 pg/mL final; Potency, µM (doses to about 46.1 µM), inactives show at the highest dose activity, negative = inhibition, hits mostly inhibitors; hit rate 1.2% among 410,000; AID 588855; note: % is set by controls: 0 for no effect and ±100 for the full control effect; nearly all actives have a fitted effect of over 65% in size
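Inhibition was scored as loss of TGF-beta-induced (500 pg/mL final, 18 hours, 37 degrees C) GFP in HEPG2 cells carrying a CAGA-GFP reporter, in DMEM with 1% FBS. Well GFP was summed per cell; Activity was normalised to unstimulated and stimulated DMSO wells, then concentration-response fitting.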
HepG2 tox – counter-screen for TGF-b inhibitors: cytotoxicity in HepG2 cells; HepG2 CAGA-GFP viability, ATP luminescence, 18 h; Potency, µM (top dose mostly 46.1 µM), for the others: at the highest dose activity change, negative = cytotoxicity, usual class: cytotoxic; hit rate 0.76% among 410,000
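CellTiter-Glo luminescence gave cytotoxicity after 18 hours at 37 degrees C. The cells were HepG2 CAGA-GFP in 1% FBS DMEM, stimulated with 500 pg/mL TGF-beta after compound addition. %Activity was normalised to no-cell wells (complete cell-killing) and DMSO (no toxicity), and curves were fitted and classified.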
Nrf2 activator – Nrf2 pathway activation. Potency, µM (titrated, usually from 46.1 µM), without a hit: at the highest dose activation, hits mostly activators. AREc32 ARE-luciferase reporter (MCF7-derived line), luminescence, 24 h. hit rate 0.31% among 410,000. AID 624171; note: % of control where 0% means no effect; nearly all actives have a fitted effect of over 65% in size
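Luminescent ARE reporter assay in AREc32_Fluc cells: overnight plating at 37 deg C, 24 hr compound incubation, Steady-Glo added, 30 min RT before reading.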
Nrf2 block – Nrf2 pathway inhibition; AID 504444; hit rate 2.1% among 360,000; A549 ARE-Fluc reporter, luciferase luminescence, 18-24 h; Potency, µM (series often up to 46 µM), for inactives: at the top dose activity change, negative = inhibition, actives largely listed as inhibitors; note: % is set by controls: 0 for no effect and ±100 for the full control effect; nearly all actives have a fitted effect of over 60% in size
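Concentration-response testing used A549 ARE_Fluc cells at 5000 cells/well. Following an 18-24 h compound incubation, viability was read by fluorescence (Ex 405/Em 525) and luciferase output by luminescence.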
Starred values were filed as active, the others as inactive; ? = inconclusive; . = no result shown; ! = not active in a repeat; [ ] = dose if it differs, or a comment. The list is not random: actives were taken first. Their share in the collection is about 3.6%. Calls come from the whole dose curve; as a rule, active = well fitted curve in the direction sought with a large enough effect; inconclusive = small, poorly fitted or top-dose-only effect, or another doubt; inactive = no such curve, though single readings can be large; an effect the other way counts as inactive or inconclusive. Potency is the fitted concentration of half-maximal effect.

SMILES | A549 viability | TGFb inhibitor | HepG2 tox | Nrf2 activator | Nrf2 block
CCCc1cc(=O)[nH]c(SCC(=O)Nc2sc(C(N)=O)c(C)c2C(=O)OCCOC)n1 | -3% | -16% | -61% | -1% | 5.2µM*
Cc1ccc(-n2cc(CNCCc3cscn3)c(-c3ccc(F)cc3)n2)cc1 | 7% | ? | -63% | 0% | 7%
Cc1cccc(C(=O)N2CCCC(N3CCN(c4ccccc4F)CC3)C2)n1 (stereo unspecified) | -18% | -7% | -25% | -1% | 2%
COc1ccccc1CCNC(=O)C1CCN(c2nnc(C)c3c(C)n(-c4ccc(C)cc4)nc23)CC1 | 3% | ? | 3.5µM*! | 0% | ?
CCC(C)(C)C1CCc2[nH]nc(C(=O)NCC3CC3)c2C1 (stereo unspecified) | -1% | ? | -4% | 0% | -17%
COC(=O)c1c(-c2ccc(S(C)(=O)=O)cc2)sc2cc(OC)ccc12 | 1% | 9% | -15% | 3% | ?
O=S(=O)(N(Cc1ccccc1)[C@H](CO)Cc1ccccc1)N(Cc1ccccc1)[C@H](CO)Cc1ccccc1 | -7% | -8% | -10% | 3% | -30%
COCCN(CCOC)C(=O)c1ccc(CSc2nc3ccccc3s2)cc1 | -17% | ? | -23% | 6% | 13µM*
CC(=O)C1=C(c2cccc([N+](=O)[O-])c2)N(C(C)=O)n2c(C)nnc2S1 | -19% | 11µM* | 11µM* | 12% | -30%
COc1cccc(/C=C2/Sc3ccc(C(=O)NCCN4CCCCCC4)cc3NC2=O)c1 | -13% | 10µM* | 16µM* | -5% | -4%
COc1cccc(CNC(=O)c2ccc3nc(-c4ccccc4)c(-c4ccccc4)nc3c2)c1OC | 0% | 58% | -1% | 1% | .
COc1ccccc1Nc1nc(-c2c(C)nc3ncccn23)cs1 | ? | -19% | -74% | 8% | 12µM*
O=C(c1cc2ccccc2o1)c1cccs1 | 0% | 39% | -8% | 22µM* | ?
COCn1c(=O)c2c(nc(SC3=NCCS3)n2Cc2ccccc2C)n(COC)c1=O | 0% | 2% | -15% | 0% | ?
CS(=O)(=O)c1ccc(C(=O)OCC(=O)N2CCN(CCC3CCCCC3)CC2)cc1[N+](=O)[O-] | . | 4µM* | 3.2µM* | -5% | .
CCCn1nc(NC(=O)c2cccs2)c2cc3ccccc3nc21 | . | -32% | -13% | 0% | 18µM*
Cc1ccc(OCC(=O)N/N=C/c2ccc([N+](=O)[O-])o2)cc1 | -25% | 10µM* | 10µM* | 4% | 21µM*
Cc1ccc(C(=O)COC(=O)c2ccncc2)cc1[N+](=O)[O-] | -4% | -4% | -4% | 0% | 2%
COc1cc2ncnc(N3CCN(C(=O)Nc4ccc(Oc5ccccc5)cc4)CC3)c2cc1OC | . | 10µM* | 1% | . | .
CCCCCC(O)(c1ccc(OC)cc1)C(CN1CCOCC1)c1ccccc1 (stereo unspecified) | -4% | 13µM* | -20% | 6% | ?
COc1ccc(Cl)cc1NC(=O)CSc1c2c(nc3ccccc13)CCC2 | 3% | ? | -37% | ? | 3%
Cc1ccc(CCNC(=O)c2ccc(CS(=O)(=O)Cc3ccc(Cl)cc3)o2)cc1 | -9% | -19% | 2% | 2% | .
NC(=O)C1CCN(c2ccc(S(=O)(=O)N3CCC(Cc4ccccc4)CC3)cn2)CC1 | -18% | ? | -23% | -1% | 1.6µM*
CCCCN(CCCC)c1ccc(Cn2ccc3ccccc32)cc1 | . | 18µM* | -72% | . | .
O=C(Nc1ccc(Cc2ccncc2)cc1)c1ccc([N+](=O)[O-])o1 | -13% | 16µM* | -33% | ? | 0%
